# Reference: PubChem BioAssay (NCI)
# About 83,000 compounds went through this panel and 20% of them were active in at least one assay; those are over-represented in the sample as a whole.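 Testing used 96-well plates and a 48-hour single-concentration exposure. Example: -40 means 40% of the starting cells died.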 Unmarked numbers belong to inactive results. The source made the active and inactive calls. Rule for the calls: active = growth percent below 10; inactive = the rest.
# Tests used:
# Test in all cases: NCI-60 one-dose screen, 48 h (100 = growth as untreated, 0 = no growth, -100 = all killed)
# Conditions in all cases: 10 µM unless noted
# SK-MEL-2 melanoma = tested on: SK-MEL-2 melanoma
# EKVX NSCLC = tested on: EKVX NSCLC
# SN12C renal = tested on: SN12C renal
# UO-31 renal = tested on: UO-31 renal
# TK-10 renal = tested on: TK-10 renal
# ACHN renal = tested on: ACHN renal
# CAKI-1 renal = tested on: CAKI-1 renal
# A498 renal = tested on: A498 renal
# CCRF-CEM leukemia = tested on: CCRF-CEM leukemia
# MOLT-4 leukemia = tested on: MOLT-4 leukemia
# SR leukemia = tested on: SR leukemia
# OVCAR-8 ovarian = tested on: OVCAR-8 ovarian
# OVCAR-5 ovarian = tested on: OVCAR-5 ovarian
# OVCAR-4 ovarian = tested on: OVCAR-4 ovarian
# SK-OV-3 ovarian = tested on: SK-OV-3 ovarian
# IGROV1 ovarian = tested on: IGROV1 ovarian
# OVCAR-3 ovarian = tested on: OVCAR-3 ovarian
# HS 578T breast = tested on: HS 578T breast
# NCI/ADR-RES ovarian = tested on: NCI/ADR-RES ovarian
SMILES,growth (SK-MEL-2 melanoma),growth (EKVX NSCLC),growth (SN12C renal),growth (UO-31 renal),growth (TK-10 renal),growth (ACHN renal),growth (CAKI-1 renal),growth (A498 renal),growth (CCRF-CEM leukemia),growth (MOLT-4 leukemia),growth (SR leukemia),growth (OVCAR-8 ovarian),growth (OVCAR-5 ovarian),growth (OVCAR-4 ovarian),growth (SK-OV-3 ovarian),growth (IGROV1 ovarian),growth (OVCAR-3 ovarian),growth (HS 578T breast),growth (NCI/ADR-RES ovarian)
Cc1ccc(C(CC(=O)O)c2c(C)[nH][nH]c2=O)cc1 (stereo not given),113%,105%,98.2%,93%,98.6%,104%,101%,112%,97.1%,98.8%,99%,101%,106%,111%,97.7%,105%,109%,109%,102%
COc1cc2cc(Oc3ccc(NC(=O)Nc4ccc(Cl)c(Cl)c4)cc3)c(C)nc2cc1OCCN1CCOCC1,107%,66.4%,91.5%,83.9%,124%,93.4%,87.5%,72.8%,65%,62.7%,5.6% (active),91.1%,127%,85%,111%,97.8%,106%,102%,91.4%
CCOC(=O)c1cnn2c3ccccc3n(S(=O)(=O)c3ccc(OC)cc3)c12,66.7%,38.4%,22.2%,46.7%,79.7%,35.4%,42.3%,-3.19% (active),9.32% (active),16.5%,14%,27.5%,42.5%,71.4%,48.2%,28.6%,0.973% (active),37.3%,0.145% (active)
COc1cc2cc(Oc3ccc(NC(=O)Nc4cc(C(F)(F)F)cc(C(F)(F)F)c4)cc3)c(C)nc2cc1OCCN1CCOCC1,32.9%,21.4%,8.87% (active),20.1%,53.6%,5.89% (active),15.3%,40.7%,9.65% (active),8.21% (active),-34.9% (active),17.2%,46.6%,17.9%,22.7%,33.5%,9.29% (active),60.6%,9.17% (active)
c1ccc(CO[C@H]2CO[C@H]3[C@@H]2OC[C@@H]3Oc2ccc(Nc3ncnc4ccsc34)cc2)cc1,84%,62.3%,69.3%,42%,99.6%,72.1%,74.7%,33.2%,77.7%,64.5%,60.6%,81.6%,94.9%,81.8%,95.8%,70.3%,93.7%,90.5%,73.3%
CC(C)OC(=O)Nc1ccc(-c2nc(-c3cccc(OCCN4CCOCC4)c3)c(-c3ccnc(Br)c3)[nH]2)cc1,32.5%,50.3%,57.6%,-15.9% (active),68.1%,28.4%,35.5%,-9.64% (active),16.8%,0.706% (active),-14.6% (active),38.9%,55.6%,54%,12.2%,45.7%,45.1%,-33% (active),57.1%
O=C(Nc1ccc(Br)cc1F)c1cc(Br)ccc1O,-25.4% (active),9.76% (active),-10.9% (active),-11% (active),15.3%,-0.439% (active),2.12% (active),-42% (active),20.9%,1.26% (active),4.87% (active),11.6%,25.3%,22.4%,12%,15.3%,5.37% (active),4.22% (active),7.36% (active)
COc1ccc2sc3c(NCCCNCCO)nc4ccccc4c3c(=O)c2c1,102%,67.2%,62%,46.4%,75%,57.7%,44%,38.1%,2.35% (active),16.4%,-46.9% (active),54.6%,84.2%,4.38% (active),85.7%,45.9%,0.904% (active),53%,63.8%
CCCCn1c(-c2ccc(C(=O)O/N=C(\N)c3ccc(OC)cc3)cc2)nc(-c2ccccc2)c1-c1ccccc1,52.6%,-79.2% (active),-62.7% (active),-93.7% (active),-78.8% (active),-97.9% (active),-46.3% (active),20.9%,-48.7% (active),-39.7% (active),-47.4% (active),-16.8% (active),24.1%,23.1%,87%,-70.2% (active),-6.99% (active),-8.31% (active),-39.5% (active)
CCOC(=O)CCN(C(=O)Nc1ccccc1)C1CCCCC1,119%,101%,117%,118%,120%,110%,110%,109%,107%,93.8%,129%,128%,87.4%,113%,112%,93.2%,118%,107%,106%
CCOc1cccc(NC2=C(Br)C(=O)C(C)=C(C)C2=O)c1,95.5%,92.4%,85%,71.7%,155%,85.8%,96%,109%,3.35% (active),2.57% (active),74.7%,91.5%,95.7%,56.7%,88%,58.6%,87.6%,91.2%,96.5%
CCCCn1c(-c2ccc(-c3nc(-c4ccc(Cl)cc4)no3)cc2)nc(-c2ccccc2)c1-c1ccccc1,103%,-93.7% (active),83.2%,-5.33% (active),126%,60.3%,82.4%,89.1%,69.7%,65.6%,6.15% (active),88.5%,85.4%,82%,88.8%,39.5%,93.9%,95.4%,82.5%
CCOC(=O)C1=C(N)Oc2c(sc3c(C)cccc23)C1c1ccc(Cl)cc1 (stereo not given),46.6%,48.3%,38.6%,38.5%,78.7%,39.5%,2.8% (active),3.91% (active),17%,32.9%,17.5%,36.8%,41.6%,56.6%,54.7%,22.6%,0.78% (active),18.9%,24.6%
O=C1c2cccc3cccc(c23)C(=O)N1Nc1nc(N2CCOCC2)nc(N2CCN(c3ccccc3)CC2)n1,59.9%,50%,64.8%,29.9%,96%,41.2%,41.2%,-3.12% (active),56.9%,42%,23.7%,71.6%,83.8%,79.9%,54.8%,32.9%,11.2%,42.9%,37.8%
N#Cc1cccc(NC(=O)c2cc(-c3ccc(F)cc3F)ccc2O)c1,-6.68% (active),89.4%,4.26% (active),-11.4% (active),21.9%,7.33% (active),3.62% (active),-33.2% (active),27.4%,11.8%,12.8%,16.8%,36.8%,22.1%,6.59% (active),29%,1.29% (active),16%,4.93% (active)
Cc1c(C(=O)/C=C/Nc2c(Cl)cc(S(N)(=O)=O)cc2Cl)sc2nc3ccccc3n12,109%,106%,102%,89.2%,111%,99%,98.5%,101%,102%,106%,110%,101%,106%,116%,111%,111%,107%,105%,110%
Cc1nn(-c2ccccc2)c(-n2ccnc2)c1/C=N/Nc1nc(-c2ccc(F)cc2)cs1,98.1%,49.5%,80.3%,51.2%,98.3%,78.9%,80%,71.8%,70.1%,48.3%,49%,76.1%,105%,56%,81.4%,87.4%,84.8%,82.9%,79.2%
NCCNc1nc2ccccc2c2c(=O)c3cccc(F)c3sc12,102%,74.1%,47.5%,40.7%,71.7%,34.2%,39.6%,59.7%,34.5%,7.98% (active),12.3%,46.5%,81.8%,48.3%,78.8%,48%,53.1%,67.6%,53.9%
CC1=C(C)C(=O)C(Nc2cccc(C(=O)OC(C)(C)C)c2)=C(Br)C1=O,106%,103%,85.7%,71.6%,122%,87.5%,96.4%,87.3%,8.53% (active),12.5%,15.9%,92.4%,99.9%,88.8%,93.2%,86.7%,77.7%,92.8%,94.7%
CNC(C)[C@H]1CCC2C3CCC4C[C@@H](N(C)C(=O)c5ccccc5)CC[C@]4(C)C3CC[C@@]21C (stereo not given in full),38.7%,24.5%,34.6%,-9.71% (active),65.4%,46.9%,58.2%,57.3%,21.7%,16.5%,34.5%,47.5%,81.6%,-5.3% (active),67%,22.8%,9.46% (active),38.7%,42.4%
c1ccc2c(c1)Nc1ccncc1S2,119%,73.1%,97.6%,78.5%,109%,94.2%,61.2%,80.7%,117%,142%,200%,101%,89.5%,93.1%,112%,99.4%,119%,102%,107%
CCOC(=O)c1sc2ncc(-c3ccc(OC)cc3)n2c1C,103%,94.8%,92.1%,79.3%,156%,-100% (active),96.3%,107%,94.6%,94.5%,104%,91.6%,105%,97.5%,78.7%,81.4%,108%,94.1%,92.3%
Cc1c(C(=O)NCCCc2ccccc2)sc2ncc(-c3ccc(Br)cc3)n12,115%,106%,98.7%,92%,135%,103%,101%,110%,96.8%,99.8%,106%,105%,107%,111%,99.5%,100%,112%,104%,107%
Cc1cc(C)c(-c2c(N)cc(Br)cc2Br)c(N)c1,44.1%,65.9%,68.7%,61.5%,72%,75.1%,50.3%,70.9%,26.4%,34.4%,24.9%,83.8%,84.9%,74.3%,31.7%,63.9%,65%,66.4%,54.5%
CCCCn1c(=O)c(-c2cc(-c3ccc(Cl)cc3)nc(-c3ccc(Cl)cc3)c2)cc2cc(C)ccc21,118%,101%,92.2%,86.2%,98.7%,107%,94.8%,103%,101%,105%,109%,100%,100%,110%,115%,96.4%,112%,99.1%,104%
